# Screening results as filed in PubChem.
# In the library only some 4.1% were active in any assay of this set; here they are far more common.
# ALR H2O2 inh = blocks human ALR sulfhydryl oxidase activity | hit rate 3.8% among 290,000 | inhibition, % (no concentration beside the values) | P55789 | purified ALR, DTT oxidation, H2O2 HRP-luminol luminescence;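 active = mean replicate inhibition above about 79%, with every replicate also reaching it, limit read from the data; inconclusive = only one of the two criteria met; inactive = mean below limit and not every replicate reaching it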
# CASP6 VEID inh = inhibitors of human caspase-6 | P55212 | purified caspase-6, Z-VEID-R110 cleavage fluorescence | inhibition, % at 12.5 µM | hit rate 0.53% among 350,000;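 active = mean inhibition across replicates at least about 35%, with every replicate also reaching that limit, limit read from the data; inconclusive = only one of the two criteria met; inactive = neither criterion met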;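 also: 0% = median of neutral control wells and 100% = no fluorescence left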
# CFTR F508del cor = correctors of CFTR F508del function in bronchial epithelial cells; CFBE cells, YFP halide quenching; stimulated with forskolin plus potentiator P3; % fluorescence drop versus neutral controls; activity (quench increase), % at 7.58 µM; hit rate 0.36% among 350,000; AID 720511;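 active = mean added fluorescence quench of at least 8% versus neutral control, with both replicates also reaching 8%; inconclusive = only one of the mean or replicate conditions met; inactive = mean below 8% and not both replicates reaching 8%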;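 also: cells transiently co-express mutant CFTR-F508del with the halide-sensitive YFP; corrector assay measuring rescue of mutant channel to the surface after 24 h compound exposure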
# PglD DTNB = inhibitors of Campylobacter jejuni PglD acetyltransferase; purified PglD enzyme, DTNB colorimetric CoA detection; inhibition, % at 12.5 µM; hit rate 0.098% among 360,000; in the data active = inhibition above about 16%, passing the limit was not always enough; inconclusive = no clear call, values can overlap the other calls
# HIV Env fusion = HIV envelope-mediated fusion inhibition. HeLa-JRFL Env/CEM21 cell fusion, luciferase. inhibition, % at 12.3 µM. hit rate 1.1% among 360,000. AID 651610;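 active = mean replicate inhibition score of at least 50 and every replicate individually at or above 50; inconclusive = only one of the two criteria met; inactive = mean below 50 and not all replicates reaching 50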;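 also: 0% = plate neutral controls and 100% = maraviroc near 300 nM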
# NSD2 HMT inh = inhibitors of human histone methyltransferase NSD2. NSD2 peptide methylation, AlphaScreen, 120 min. inhibition, % at 12.5 µM. hit rate 0.54% among 310,000. AID 743445; in the data active = inhibition above about 50%
# An asterisk follows results filed as active; ? = inconclusive; . = not tested or not shown; [ ] = dose if it differs, or a comment.
SMILES,ALR H2O2 inh,CASP6 VEID inh,CFTR F508del cor,PglD DTNB,HIV Env fusion,NSD2 HMT inh
Cc1occc1-c1nnc(SCC(=O)Nc2nc(-c3ccccc3)cs2)o1,-8,-4,-3,2,.,2
CC1CCCCN1c1ccc(N)cc1C(N)=O (stereo not given),94*,0,.,.,8,1
COc1ccc2nc(N=Nc3ccc(N(C)C)cc3)sc2c1,.,.,.,0,-383,2
Cc1cc([N+](=O)[O-])nn1CC(=O)NNC(=S)Nc1ccc([N+](=O)[O-])cc1,74,5,-1,-5,.,7
C/C=C/c1ccc2c(c1)O[C@@H](CN(C)C(=O)Cc1ccccc1)[C@H](C)CN([C@H](C)CO)S2(=O)=O,.,2,2,2,9[16.7 µM],.
CCCNC(=O)Nc1ccc2c(c1)C(=O)N(C)[C@H]1CC[C@H](CC(=O)NC3CCC3)O[C@@H]1CO2,.,2,-2,-1,-2[16.7 µM],.
O=C(Nc1nc(-c2ccccc2)cs1)c1ccccc1NS(=O)(=O)c1ccc(F)cc1,96*,.,.,.,64*,33
Cc1ccc(NC2CCCN(C(=O)c3cccs3)C2)cc1C (stereo not given),99*,0,-2,0,0,11
O=C(c1ccco1)N1CCN=C1SCc1cccnc1,99*,.,.,1,.,6
Cc1cc(C)n(-c2nc3ccccc3nc2N2CCN(S(=O)(=O)c3ccc4ccccc4c3)CC2)n1,0,.,.,-2,56*,-1
CC1(C)CC(=O)C(Br)=C(O)C1,.,0,1,.,12,-5
COc1ccc(C(=O)CC(=O)C(=O)Nc2cccc(F)c2)cc1,80*,7,1,-1,7,1
CCC(=O)Nc1ccc2c(c1)C(=O)N(C)[C@H]1CC[C@@H](CC(=O)N3CCc4ccccc4C3)O[C@H]1CO2,.,.,4,.,2[16.7 µM],.
CCC(=O)Nc1ccc2c(c1)OC[C@@H](C)N(Cc1nccs1)C[C@H](C)[C@H](OC)CN(C)C2=O,.,5,0,3,3[16.7 µM],.
COc1ccc(N2CCC(CNC(=O)Nc3ccc(C)c(C)c3)C2)cc1 (stereo not given),15,-1,0,3,21,.
C[C@H]1CCCCO[C@H](CN(C)Cc2ccc3c(c2)OCO3)[C@@H](C)CN([C@@H](C)CO)C(=O)c2cc(NC(=O)c3ccncc3)ccc2O1,.,4,-2,0,1[16.7 µM],.
Cn1c2ccccc2c2cc(C(=O)N3CCN(CCO)CC3)sc21,99*,.,.,3,-3,2
CCn1c(CNC(=O)Cc2ccc(OC)cc2)nnc1SCC(=O)c1ccc(Br)cc1,-9,0,2,.,.,3
O=C(Nc1ccccc1)N(CCCN1CCOCC1)Cc1cc2cc3c(cc2[nH]c1=O)OCCO3,-6,.,.,3,.,2
Cc1nn(CC(=O)NNC(=S)Nc2ccccc2)c(C)c1[N+](=O)[O-],80*,1,-1,-7,.,-2
O=C(COc1cccc(C(F)(F)F)c1)N1CCN(c2ccccc2O)CC1,98*,0,-2,.,17,-2
CC(C)NC(=O)N(C)C[C@@H]1OCCCC[C@H](C)Oc2ccc(NC(=O)NC3CCCCC3)cc2C(=O)N([C@@H](C)CO)C[C@H]1C,.,.,3,.,-2[16.7 µM],.
COc1cc(/C=C2\SC(=S)N(CC(=O)O)C2=O)ccc1OC(=O)c1ccco1,99*,7,4,-9,9,.
O=C(c1ccccc1)N1N=C(C(F)(F)F)CC1(O)c1ccccc1O (stereo not given),0,1,-3,-6,58*,2
C[C@@H](NC(=O)[C@H]1[C@H](CO)[C@H]2Cn3c(ccc(-c4cccc(F)c4)c3=O)[C@H]2N1C)c1ccccc1,.,-1,2,.,.,.
SMILES,ALR H2O2 inh,CASP6 VEID inh,CFTR F508del cor,PglD DTNB,HIV Env fusion,NSD2 HMT inh
Cc1c(C(=O)O)cccc1-n1c(C)cc(/C=C(/C#N)C(=O)NCc2ccccc2)c1C,29,12,1,.,-6,-2
C[C@H](CO)N1C[C@H](C)[C@@H](CN(C)S(=O)(=O)c2ccc(F)cc2)Oc2ccc(NS(=O)(=O)c3cn(C)cn3)cc2CC1=O,.,2,-2,.,64*[16.7 µM],.
CC(CCc1ccc(O)cc1)NCCc1ccc(O)c(O)c1 (stereo not given),99*,21,3,4,45,.
Cc1ccc(S(=O)(=O)N2CCCCC2)cc1NC(=O)c1nn(C)c(=O)c2ccccc12,.,5,1,.,66*,-2
Cc1ccc2c(c1)[nH]c1c(N3CCN(Cc4ccccc4)CC3)ncnc12,98*,.,.,-1,63*,0
COc1ccc(S(=O)(=O)n2nc(OC(=O)c3ccccc3)cc2N)cc1,.,.,.,-4,-5,-5
CCNC(=O)C[C@@H]1CC[C@@H]2[C@@H](COc3ccc(NC(=O)Cc4cccs4)cc3C(=O)N2C)O1,.,-4,2,1,75*[16.7 µM],.
CCC(=O)Nc1ccc2c(c1)C(=O)N(C)C[C@H](OC)[C@H](C)CN(Cc1cccnc1)[C@H](C)CO2,.,.,-3,2,.,.
CCOc1ccccc1N(C(=O)CNC(=O)c1ccco1)C(C(=O)NC1CCCC1)c1cccnc1 (stereo not given),-2,.,.,1,77*,-1
Oc1ccccc1CNc1ccc2c(c1)OCCO2,99*,0,-1,-1,7,1
CCCN1C[C@@H](C)[C@H](OC)CN(C)C(=O)c2cc(NC(=O)c3cnccn3)ccc2OC[C@H]1C,.,.,-1,1,-6[16.7 µM],.
C[C@@H]1CN([C@H](C)CO)C(=O)Cc2cc(NC(=O)Nc3cccc4ccccc34)ccc2O[C@H]1CN(C)Cc1ccncc1,.,14,-1,6,12[16.7 µM],.
CC(C)C(=O)Nc1ccc2c(c1)C(=O)N(C)[C@@H]1CC[C@H](CC(=O)O)O[C@@H]1CO2,.,-2,-1,-1,9[16.7 µM],.
COc1ccc(NC(=O)CSCc2ccc(C#N)cc2)c(OC)c1,98*,1,1,1,-6,-2
O=C(C[C@H]1C[C@H]2c3cc(NS(=O)(=O)c4ccc(F)cc4)ccc3O[C@H]2[C@@H](CO)O1)N1CCOCC1,.,2,2,-2,2[16.7 µM],.
CC(C)NC(=O)N1CC2(C1)[C@H](c1ccccc1)[C@H](CO)N2C(=O)C1CCC1,.,-4,2,.,.,.
CC(C)NC(=O)Nc1ccc2c(c1)C(=O)N([C@@H](C)CO)C[C@H](C)[C@@H](CN(C)S(=O)(=O)c1cccs1)O2,.,.,-1,.,19[16.7 µM],.
COc1ccc(/C=N/NC(=O)OC(C)(C)C)cc1OC,95*,.,.,.,.,-4
COc1ccc(N2CCN(C(CNC(=O)C3CCCCC3)c3cccnc3)CC2)cc1 (stereo not given),?,.,.,-7,.,2
Cc1[nH]n(-c2ccccc2)c(=O)c1N=Nc1cccc(C(=O)O)c1,-1,0,-1,-9,58*,5
Cc1ccc(-c2ccc3c(c2)O[C@@H](CN(C)CC2CCCC2)[C@H](C)CN([C@@H](C)CO)S3(=O)=O)cc1,.,1,4,3,.,.
O=C(Cc1ccccn1)N[C@H]1CC[C@H](CC(=O)N2CCCCC2)O[C@@H]1CO,.,-1,4,5,6[16.7 µM],.
O=C(Nc1ccccc1)[C@H]1[C@H](CO)[C@H]2Cn3c(ccc(C4=CCCCC4)c3=O)[C@H]2N1Cc1ccccn1,.,8,2,.,.,.
O=C(N/N=C1/CCSC1)c1cc(Br)ccc1O,93*,2,-4,3,11,-1
CCn1c2ccccc2c2cc(NC(=O)c3ccccc3-c3ccccc3C(=O)O)ccc21,98*,1,-2,0,13,4
Nc1n[nH]c(N)c1N=Nc1ccc(F)cc1,86*,0,-1,.,-2,10
CC(=O)N1[C@H](CO)[C@@H](c2ccccc2)C12CN(C(=O)c1ccccc1)C2,.,-1,1,.,.,.
